Measured values reported in the supplement of paper PMC9262897, “Low-cost anti-mycobacterial drug discovery using engineered E. coli” (Nature Communications, 2022).
Counter-ions that a name gives are not always drawn. ± gives the standard deviation of the averaged measurements.

What was measured:
Test in all cases: growth (OD600 after 10 h); higher = more growth (less inhibition)
[1] = system: E. coli TESEC Alr+ wild-type control; details: compound 0.1 mM; raw OD600 reference: median of DMSO wells 0.241, cell-free background 0.041
Description: (§1)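 TESEC Mtb Alr E. coli, or the Alr+ wild-type control, in 384-well plates with Prestwick library compounds at 0.1 mM and 1% DMSO, across arabinose induction levels of 1E3 to 1E7 nM. Growth is read as OD600 after 10 h at 37 °C in triplicate biological replicates.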

E. coli TESEC Mtb Alr [2] = details: compound 0.1 mM
Description: as §1

E. coli TESEC Mtb Asd = details: compound 0.1 mM
Description: (§2)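 TESEC E. coli strains in which the native enzyme is deleted and replaced by arabinose-inducible Mtb Asd, DapB, CysH or TrpD, each grown in its selective medium. Strains were screened against the Prestwick library at 0.1 mM and 1% DMSO in 384-well format at low and high arabinose induction. Growth is read as OD600 after 10 h in triplicate.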

E. coli TESEC Mtb DapB = details: compound 0.1 mM
Description: as §2

E. coli TESEC Mtb Alr [3] = details: compound 0.1 mM; remark: listed apart in the source
Description: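 TESEC Mtb Alr E. coli (ΔaraC ΔtolC ΔentC Δalr ΔdadX, arabinose-inducible Mtb Alr) or the Alr+ wild-type control strain, grown in defined M9-fructose medium without D-alanine in 96-well plates with Prestwick library compounds at 0.1 mM and 1% DMSO. Low Alr induction is 0.1 µM arabinose and high induction is 10 mM arabinose.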

[4] = arabinose 1000 nM, raw OD600 reference: median of DMSO wells 0.294, cell-free background 0.041
[5] = arabinose 10000 nM, raw OD600 reference: median of DMSO wells 0.264, cell-free background 0.041
[6] = arabinose 100000 nM, raw OD600 reference: median of DMSO wells 0.201, cell-free background 0.041
[7] = arabinose 1000000 nM, raw OD600 reference: median of DMSO wells 0.193, cell-free background 0.041
[8] = arabinose 10000000 nM, raw OD600 reference: median of DMSO wells 0.146, cell-free background 0.041
[9] = arabinose induction (level): High, raw OD600 reference: median of DMSO wells 0.331, cell-free background 0.041
[10] = arabinose induction (level): Low, raw OD600 reference: median of DMSO wells 0.417, cell-free background 0.041
[11] = arabinose induction (level): High, raw OD600 reference: median of DMSO wells […], cell-free background 0.041
[12] = arabinose induction (level): Low, raw OD600 reference: median of DMSO wells 0.227, cell-free background 0.041
[13] = arabinose 100 nM, raw OD600 reference: median of DMSO wells 0.413, cell-free background 0.052
[14] = arabinose 10000000 nM, raw OD600 reference: median of DMSO wells […], cell-free background 0.052

Row | SMILES | growth [1] | growth (E. coli TESEC Mtb Alr [2]; [4]) | growth (E. coli TESEC Mtb Alr [2]; [5]) | growth (E. coli TESEC Mtb Alr [2]; [6]) | growth (E. coli TESEC Mtb Alr [2]; [7]) | growth (E. coli TESEC Mtb Alr [2]; [8]) | growth (E. coli TESEC Mtb Asd; [9]) | growth (E. coli TESEC Mtb Asd; [10]) | growth (E. coli TESEC Mtb DapB; [11]) | growth (E. coli TESEC Mtb DapB; [12]) | growth (E. coli TESEC Mtb Alr [3]; [13]) | growth (E. coli TESEC Mtb Alr [3]; [14])
1 | NC(=O)C(c1ccccc1)(c1ccccc1)[C@@H]1CCN(CCc2ccc3c(c2)CCO3)C1 [Darifenacin hydrobromide] | 0.163 ± 0.011 | 0.216 ± 0.0036 | 0.292 ± 0.0043 | 0.16 ± 0.02 | 0.0999 ± 0.0027 | 0.146 ± 0.011 | 0.156 ± 0.033 | 0.276 ± 0.01 | 0.186 ± 0.0081 | 0.205 ± 0.015 | 0.411 ± 0.0056 | 0.272 ± 0.016
2 | C=Cc1c(C)c2cc3nc(cc4[nH]c(cc5nc(cc1[nH]2)C(C)=C5CCC(=O)O)c(CCC(=O)OC)c4C)[C@@]1(C)C3=CC=C(C(=O)OC)C1C(=O)OC.C=Cc1c(C)c2cc3nc(cc4[nH]c(cc5nc(cc1[nH]2)C(C)=C5CCC(=O)OC)c(CCC(=O)O)c4C)[C@@]1(C)C3=CC=C(C(=O)OC)C1C(=O)OC (some centres undefined) [Verteporfin] | 0.313 ± 0.011 | 0.356 ± 0.011 | 0.289 ± 0.0059 | 0.443 ± 0.0078 | 0.179 ± 0.0041 | 0.218 ± 0.0072 | 0.329 ± 0.016 | 0.432 ± 0.0089 | 0.211 ± 0.024 | 0.277 ± 0.043 | 0.556 ± 0.057 | 0.439 ± 0.021
3 | CC12CC3CC(C)(C1)CC(N)(C3)C2 [Memantine Hydrochloride] | 0.161 ± 0.005 | 0.207 ± 0.007 | 0.237 ± 0.017 | 0.184 ± 0.0066 | 0.195 ± 0.019 | 0.175 ± 0.0048 | 0.256 ± 0.039 | 0.155 ± 0.011 | 0.165 ± 0.011 | 0.199 ± 0.0086 | 0.398 ± 0.018 | 0.392 ± 0.018
4 | Cc1ncc(C[n+]2csc(CCO)c2C)c(N)n1 [Thiamine hydrochloride] | 0.246 ± 0.0087 | 0.295 ± 0.0076 | 0.251 ± 0.0027 | 0.174 ± 0.014 | 0.185 ± 0.0064 | 0.129 ± 0.0017 | 0.354 ± 0.062 | 0.418 ± 0.062 | 0.227 ± 0.024 | 0.217 ± 0.015 | 0.42 ± 0.0059 | 0.362 ± 0.02
5 | CC(C)c1c(C(=O)Nc2ccccc2)c(-c2ccccc2)c(-c2ccc(F)cc2)n1CC[C@@H](O)C[C@@H](O)CC(=O)O [Atorvastatin] | 0.12 ± 0.0024 | 0.177 ± 0.0077 | 0.108 ± 0.0075 | 0.168 ± 0.0033 | 0.0909 ± 0.0015 | 0.136 ± 0.0052 | 0.169 ± 0.018 | 0.169 ± 0.018 | 0.171 ± 0.018 | 0.183 ± 0.031 | 0.352 ± 0.058 | 0.175 ± 0.037
6 | O=c1oc2ccccc2c(O)c1Cc1c(O)c2ccccc2oc1=O [Dicumarol] | 0.178 ± 0.001 | 0.159 ± 0.0018 | 0.1609 ± 0.0012 | 0.149 ± 0.0042 | 0.0997 ± 0.0013 | 0.126 ± 0.0032 | 0.289 ± 0.049 | 0.262 ± 0.049 | 0.18 ± 0.014 | 0.199 ± 0.046 | 0.128 ± 0.022 | 0.0655 ± 0.0074
7 | Cc1ccc(N(CC2=NCCN2)c2cccc(O)c2)cc1 [Phentolamine hydrochloride] | 0.219 ± 0.0053 | 0.287 ± 0.0088 | 0.27 ± 0.0075 | 0.2 ± 0.0085 | 0.173 ± 0.0079 | 0.161 ± 0.0026 | 0.252 ± 0.065 | 0.377 ± 0.048 | 0.193 ± 0.019 | 0.252 ± 0.024 | 0.411 ± 0.019 | 0.352 ± 0.026
8 | C=C1c2c(Cl)ccc(O)c2C(O)=C2C(=O)[C@]3(O)C(O)=C(C(N)=O)C(=O)[C@@H](N(C)C)[C@@H]3[C@@H](O)[C@H]12.O=C(O)c1cc(S(=O)(=O)O)ccc1O [Meclocycline sulfosalicylate] | 0.0437 ± 0.0018 | 0.0465 ± 0.0035 | 0.04467 ± 0.00042 | 0.047 ± 0.001 | 0.04453 ± 0.00031 | 0.0463 ± 0.0019 | 0.0721 ± 0.0074 | 0.0594 ± 0.0053 | 0.156 ± 0.089 | 0.05473 ± 0.00042 | 0.0611 ± 0.00062 | 0.0561 ± 0.00065
9 | CCOC(=O)[C@H](CCc1ccccc1)N[C@H]1CCc2ccccc2N(CC(=O)O)C1=O [Benazepril HCl] | 0.245 ± 0.011 | 0.044 ± 0.0065 | 0.0504 ± 0.011 | 0.253 ± 0.023 | 0.173 ± 0.0047 | 0.1615 ± 0.0012 | 0.293 ± 0.042 | 0.36 ± 0.066 | 0.198 ± 0.0085 | 0.24 ± 0.038 | 0.0476 ± 0.0029 | 0.331 ± 0.015
10 | CCN(CC)CCNC(=O)c1cc(Br)c(N)cc1OC [Bromopride] | 0.243 ± 0.025 | 0.312 ± 0.011 | 0.256 ± 0.0069 | 0.196 ± 0.0058 | 0.181 ± 0.006 | 0.1557 ± 0.00098 | 0.467 ± 0.025 | 0.4797 ± 0.0047 | 0.196 ± 0.014 | 0.256 ± 0.033 | 0.4074 ± 0.0017 | 0.316 ± 0.022
11 | Cc1cc(=O)oc2cc(O)ccc12 [Hymecromone] | 0.227 ± 0.0065 | 0.286 ± 0.024 | 0.25 ± 0.0054 | 0.177 ± 0.012 | 0.182 ± 0.0058 | 0.148 ± 0.0076 | 0.317 ± 0.033 | 0.411 ± 0.013 | 0.198 ± 0.0059 | 0.208 ± 0.032 | 0.406 ± 0.017 | 0.355 ± 0.0061
12 | CC(C)NCC(O)c1ccc(O)c(O)c1 (single isomer, unassigned; (+)) [(+)-Isoproterenol (+)-bitartrate salt] | 0.211 ± 0.0042 | 0.274 ± 0.02 | 0.2493 ± 0.0013 | 0.18 ± 0.015 | 0.149 ± 0.0077 | 0.137 ± 0.0022 | 0.328 ± 0.028 | 0.468 ± 0.034 | 0.2017 ± 0.0019 | 0.199 ± 0.0075 | 0.412 ± 0.013 | 0.326 ± 0.021
13 | CC(=O)NC[C@H]1CN(c2ccc(N3CCOCC3)c(F)c2)C(=O)O1 [Linezolid] | 0.047 ± 0.0002 | 0.0465 ± 0.0021 | 0.0406 ± 0.00046 | 0.0473 ± 0.0018 | 0.0402 ± 0.00055 | 0.0474 ± 0.0016 | 0.072 ± 0.0052 | 0.0786 ± 0.0075 | 0.0899 ± 0.0032 | 0.0871 ± 0.0054 | 0.135 ± 0.055 | 0.0531 ± 0.0013
14 | Clc1ccc(COC(Cn2ccnc2)c2ccc(Cl)cc2Cl)c(Cl)c1 (centres undefined) [Miconazole] | 0.0977 ± 0.098 | 0.201 ± 0.11 | 0.03953 ± 0.00021 | 0.0741 ± 0.0079 | 0.03923 ± 0.00025 | 0.141 ± 0.061 | 0.0471 ± 0.00055 | 0.0481 ± 0.0013 | 0.0949 ± 0.0049 | 0.134 ± 0.1 | 0.051 ± 0.0039 | 0.083 ± 0.0044
15 | COc1cc2nc(N3CCN(C(=O)C4COc5ccccc5O4)CC3)nc(N)c2cc1OC (centres undefined) [Doxazosin mesylate] | 0.054 ± 0.0033 | 0.047 ± 0.002 | 0.0476 ± 0.00044 | 0.0463 ± 0.0012 | 0.04047 ± 5.8e-05 | 0.0449 ± 0.0026 | 0.092 ± 0.023 | 0.0521 ± 0.004 | 0.194 ± 0.015 | 0.208 ± 0.038 | 0.277 ± 0.2 | 0.0514 ± 0.0015
16 | CN(C)CC/C=C1/c2ccccc2COc2ccc(CC(=O)O)cc21 [Olopatadine hydrochloride] | 0.2304 ± 0.0017 | 0.281 ± 0.0096 | 0.276 ± 0.0029 | 0.179 ± 0.014 | 0.231 ± 0.013 | 0.126 ± 0.0042 | 0.256 ± 0.056 | 0.328 ± 0.089 | 0.198 ± 0.011 | 0.233 ± 0.015 | 0.425 ± 0.0062 | 0.361 ± 0.013
17 | CC[C@@H]1C(=O)OC[C@@H]1Cc1cncn1C [Pilocarpine nitrate] | 0.231 ± 0.0064 | 0.247 ± 0.037 | 0.244 ± 0.011 | 0.204 ± 0.032 | 0.18 ± 0.0025 | 0.145 ± 0.0063 | 0.222 ± 0.012 | 0.279 ± 0.044 | 0.199 ± 0.016 | 0.222 ± 0.023 | 0.391 ± 0.0052 | 0.319 ± 0.044
